Bioassay records deposited in PubChem BioAssay by National Center for Advancing Translational Sciences (NCATS).
In the library only some 1.2% were active in any assay of this set; here they are far more common.
VDR inhibitor – vitamin D3 receptor (human) inhibition | P11473 | AID 504847 | 0.93% of 400,000 active | Potency, µM, for the others: max response, negative = inhibition, hits mostly inhibitors | VDR-SRC2-3 peptide fluorescence polarization, 2 h; further: on the % scale 0 is the no-effect control and ±100 the full control effect
Target sequence (P11473 whole entry, looked up): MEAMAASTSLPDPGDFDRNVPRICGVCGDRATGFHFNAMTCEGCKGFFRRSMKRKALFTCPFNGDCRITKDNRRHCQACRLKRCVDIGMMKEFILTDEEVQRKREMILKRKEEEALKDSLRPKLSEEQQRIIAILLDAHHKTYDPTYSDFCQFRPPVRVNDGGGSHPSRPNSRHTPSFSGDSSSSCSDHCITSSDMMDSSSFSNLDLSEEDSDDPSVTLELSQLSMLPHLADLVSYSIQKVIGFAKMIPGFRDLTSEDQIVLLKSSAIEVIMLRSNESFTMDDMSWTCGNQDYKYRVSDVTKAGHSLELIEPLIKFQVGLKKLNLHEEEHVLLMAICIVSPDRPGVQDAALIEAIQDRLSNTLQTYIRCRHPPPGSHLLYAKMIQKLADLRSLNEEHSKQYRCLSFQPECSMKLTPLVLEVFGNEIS
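Fluorescence polarization assay measuring small-molecule disruption of VDR binding to the coregulator peptide SRC2-3. Compounds were pin-transferred (23 nl) into the reagent mix and incubated 2 h at room temperature before reading.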
EPAC2 agonist – agonists of human EPAC2 (RAPGEF4); Q8WZA2; EPAC2 activation, biochemical qHTS; response scale: 100% = 6.5 mM cAMP response; Potency, µM (titrated, usually from 154 µM), for the others: at the highest dose activation, most hits filed as activators; 0.079% of 360,000 active; AID 720711; further: nearly all actives have a fitted effect of over 50% in size
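Each well held 100 nM EPAC2, 250 nM RAP1B-BODIPY-GDP and 50 uM GDP. Fluorescence, read at 5-min intervals to 30 min, was referenced to a 6.5 mM cAMP positive control.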
USP1 inh – USP1/UAF1 (human) deubiquitinase inhibition. Potency, µM (top dose mostly 57.1 µM), for the others: at the highest dose activity change, negative = inhibition, hits mostly inhibitors. 0.23% of 390,000 active. recombinant USP1/UAF1, Ub-Rhodamine cleavage fluorescence. O94782. AID 743255; further: on the % scale 0 is the no-effect control and ±100 the full control effect; nearly all actives have a fitted effect of over 60% in size
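High-throughput fluorogenic screen: 1nM USP1/UAF1 complex, Ub-Rho substrate 150nM final, 50mM HEPES pH 7.8 with 0.5mM EDTA, 0.1 mg/ml BSA, 1mM TCEP and 0.01% Tween-20.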
EPAC1 agonist – activates human EPAC1 exchange factor. EPAC1 agonist qHTS, biochemical assay; response scale: 100% = response to 6.5 mM cAMP. O95398. Potency, µM (series often up to 154 µM), inactives show at the highest dose activation, most hits filed as activators. 0.073% of 360,000 active; further: nearly all actives have a fitted effect of over 60% in size
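Nucleotide exchange by EPAC1 (100 nM) on Rap1B–BODIPY-GDP (250 nM) in the presence of 50 uM GDP is tracked fluorescently at 480/540 nm over 30 min. Signals are normalized to a 6.5 mM cAMP control.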
EPAC2 antagonist – blocks human EPAC2 exchange factor. Q8WZA2. EPAC2 GEF exchange of Rap1B-BODIPY-GDP, fluorescence. Potency, µM (doses to about 114 µM), without a hit: at the top dose activity, negative = inhibition, usual class: inhibitors. 0.18% of 360,000 active. AID 720708; further: on the % scale 0 is the no-effect control and ±100 the full control effect; nearly all actives have a fitted effect of over 45% in size
EPAC1 antag – blocks human EPAC1 exchange factor. O95398. EPAC1 GEF assay, Rap1b-BODIPY-GDP exchange fluorescence. Potency, µM (top dose mostly 115 µM), inactives show top-dose activity change, negative = inhibition, actives largely listed as inhibitors. 0.14% of 360,000 active;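 further: plate controls were vehicle for no effect and positive control for full effect; nearly all actives have a fitted effect of over 50% in size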
* marks the source's active call; other numbers are inactive results; ? = inconclusive; . = no result given; ! = a repeat was not active; [ ] = dose if it differs, or a comment. The call rests on the fitted dose curve; in most records, active means well fitted curve in the direction sought with a large enough effect; inconclusive means small, poorly fitted or top-dose-only effect, or another doubt; inactive means no such curve, though single readings can be large; an effect the other way counts as inactive or inconclusive. Potency means the concentration at half of the fitted maximal effect.

SMILES | VDR inhibitor | EPAC2 agonist | USP1 inh | EPAC1 agonist | EPAC2 antagonist | EPAC1 antag
COC(=O)C1=CN(Cc2ccc(OC)c(OC)c2)C=C(C(=O)OC)C1c1cccc(F)c1 | 2% | 6% | -30% | -6% | ? | -12%
CCC1(c2ccccc2)NC(=O)NC1=O (stereo unspecified) | -5% | . | . | . | . | .
Cc1ccc(-c2ccc(C(=O)Nc3ccccc3)o2)c2ccccc12 | ? | 6% | ? | 9% | 2% | -1%
CCOC(=O)C(=CNNc1ccccc1)C(=O)OCC | 50µM* | 3% | 3% | -2% | -11% | ?
O=c1c2c([N+](=O)[O-])cc([N+](=O)[O-])cc2sn1Cc1ccccc1 | 22µM* | 1% | -18% | -13% | -3% | -15%
COc1ccc(NC(=O)CCc2c(C)nc3nc(CNC(=O)OC(C)(C)C)nn3c2C)cc1OC | 7% | . | -14% | . | . | .
CCOc1ccccc1NC(=O)CSc1nc2nc(-c3cccs3)cc(C(F)(F)F)c2c(=O)[nH]1 | 3% | -6% | -5% | -12% | 4% | -14%
CC(C)c1ccc(Nc2nnns2)cc1 | 79µM* | 16% | -15% | 5% | -4% | 11%
O=C(CSc1nnc(SCc2ccc(Cl)cc2)s1)N/N=C/c1ccc(C(=O)O)cc1 | -7% | -4% | -18% | 2% | 45µM* | 8%
C[C@H]1CN([C@@H](C)CO)S(=O)(=O)c2ccc(Br)cc2O[C@H]1CN(C)S(=O)(=O)c1ccccc1 | . | 10% | -19% | 9% | -16% | 14%
CCOC(=O)C1=C(N)N(c2ccccc2)C(=O)C1 | 25µM* | 12% | -10% | -6% | 5% | -4%
COc1ccc2c(c1)C(=O)[C@H](OC(=O)N[C@H](C)C1CCCCC1)[C@@H](c1ccc(OC)c(Br)c1)O2 | 0% | . | . | . | . | .
O=C(NN=Cc1ccc(O)c(O)c1)c1ccccc1 | . | 6% | . | -1% | 1% | -8%
CCOc1cc(/C=N/NC(=O)c2ccc3c(c2)OCCO3)cc(Br)c1O | -21% | 9% | -21% | -5% | 12% | 71µM*
O=C1C=CC2(O[C@H](c3ccccc3)[C@@H](c3ccccc3)O2)[C@H](Sc2ccccc2O)C1 | 10µM* | -10% | -21% | -10% | 16% | -27%
CCOc1ccc(CCNC(=O)c2cccc(-n3c(C)nc4cccnc43)c2C)cc1 | 9% | . | -12% | . | . | .
Cc1ccccc1CC1(CO)CCCN(C(=O)c2ccc3ncccc3c2)C1 (stereo unspecified) | 40µM* | 1% | -20% | 11% | 5% | 10%
COC(=O)C1C(=O)C(C(=O)/C=C/c2ccco2)C(=O)CC1(C)C (stereo unspecified) | 45µM* | . | . | . | . | .
COc1ccc(NC(=O)Cn2c(=O)n(CCc3ccccc3)c(=O)c3c4c(sc32)CCCC4)cc1 | 5% | . | -22% | . | . | .
O=C1C2C3C=CC(CO)(O3)C2C(=O)N1c1ccccc1-c1ccccc1 (stereo unspecified) | -100% | 8% | ? | 16% | -15% | -7%
CCc1c(C)sc(NC(=O)C2CCCCC2C(=O)O)c1C(N)=O (stereo unspecified) | 79µM* | -11% | -3% | 4% | -4% | 10%
O=C1C(=O)c2ccccc2C(O)=C1CCCCl | -26% | -4% | 20µM* | 0% | 3% | -13%
O=c1ccn([C@@H]2O[C@H](COP(=O)(O)O)[C@@H](O)[C@H]2O)c(=O)[nH]1 | -2% | . | . | . | . | .
Cc1ccc(S(=O)(=O)N2CCOCC2)cc1NC(=O)CSc1ccc(Cl)cc1 | -22% | 0% | -20% | 0% | -1% | 3%
CCOc1c(Br)cc(C2CC(=O)Nc3cc4c(cc32)OCO4)cc1OC (stereo unspecified) | -13% | . | ? | . | . | .
SMILES | VDR inhibitor | EPAC2 agonist | USP1 inh | EPAC1 agonist | EPAC2 antagonist | EPAC1 antag
COc1ccc(C2CC(=O)N3CN(c4ccc(C)c(Cl)c4)CSC3=C2C#N)cc1OC (stereo unspecified) | 22µM* | -2% | -8% | 10% | -15% | 26%
C=CCOC(=O)N[C@H](/C(C(=O)OC)=C(\C)NCc1ccccc1)c1ccc(Br)cc1 | -2% | . | . | . | . | .
O=C1C(SCCO)=C(SCCO)C(=O)c2ccccc21 | 5.6µM* | 6% | 6.3µM* | -3% | 4% | ?
CCC(=O)OCCNc1cc(SCCC(=O)OC)c2nonc2c1[N+](=O)[O-] | ? | -14% | -10% | -22% | 0% | -12%
COc1ccc(N2CSC3=C(C#N)C(c4cc(OC)c(OC)cc4OC)CC(=O)N3C2)c(OC)c1 (stereo unspecified) | 45µM* | 11% | ? | 6% | 7% | 0%
CCCN1CNc2c(c(=O)[nH]c(=S)n2CCc2ccc(C)cc2C)C1 | -5% | . | . | . | . | .
C[C@@H]1CN([C@H](C)CO)S(=O)(=O)c2ccc(Br)cc2O[C@@H]1CN(C)Cc1ccc(-c2ccccc2)cc1 | . | 8% | 25µM* | -10% | 0% | -3%
CN(C)c1ccc(-c2cc(NCc3cccnc3)ncn2)cc1 | -3% | . | . | . | . | .
O=C(Nc1cc(S(=O)(=O)N2CCOCC2)ccc1N1CCCC1)c1ccc(F)cc1 | 40µM* | 4% | ? | 4% | 6% | -3%
O=C(c1ccco1)[C@@H]1[C@@H]2C(=O)N(c3ccc(Br)cc3)C(=O)[C@@H]2C2c3ccccc3C=CN21 (stereo partly specified) | -13% | -11% | 16µM* | 0% | -1% | -13%
Cc1cc(C)c2sc(N(CCCN(C)C)C(=O)c3ccc(S(=O)(=O)N(C)C4CCCCC4)cc3)nc2c1 | -14% | -6% | -5% | 45µM* | -5% | -15%
CCCCCCCCCCCCCCC(C(=O)O)C(O)(CC(=O)OC)C(=O)O (stereo unspecified) | 22µM* | . | . | . | . | .
CCOc1ccccc1N1CSC2=C(C#N)C(c3c(OC)ccc4ccccc34)CC(=O)N2C1 (stereo unspecified) | ? | 6% | -19% | 2% | -1% | 3%
CCCC(=O)Nc1ccc(OC[C@@H](O)CNC(C)C)c(C(C)=O)c1 | 6% | . | . | . | . | .
COc1cccc(S(=O)(=O)N(C)C[C@H]2Oc3cc(Br)ccc3S(=O)(=O)N([C@@H](C)CO)C[C@H]2C)c1 | . | 3% | 18µM* | 8% | ? | -15%
COc1ccc(C2CC(c3ccccc3)Oc3cc(OC)ccc32)cc1 (stereo unspecified) | -1% | . | . | . | . | .
Cc1cc2ccccc2c(=O)[nH]1 | 19% | 3% | -6% | 1% | 0% | 3%
COc1ccc(C2Nc3ccccc3C(=O)N2Cc2ccco2)cc1 (stereo unspecified) | -21% | . | . | . | . | .
CC(C)(C)C(=O)OCc1cc(=O)n2nc(C3CCCCC3)sc2n1 | -4% | . | -22% | . | . | .
N#Cc1cccc2c1-c1ccccc1/C2=N/NC(N)=S | -10% | 14% | -12% | -1% | 17% | ?
N#C/C(=C\c1ccc(O)c([N+](=O)[O-])c1)c1nc2ccccc2s1 | ? | -5% | ? | -9% | ? | ?
CCN(CC)c1ccc(/C=C(\C#N)C(=O)NCc2ccccc2)cc1 | -7% | 8% | -23% | 100µM* | 28% | -2%
